Test systems include NCI-H23 lung; NCI-H226 lung; NCI-H322M lung; HOP-62 NSCLC; NCI-H460 lung; HOP-92 NSCLC; NCI-H522 lung; A549/ATCC NSCLC; 786-0 renal; COLO 205 colon; DU-145 prostate; K-562 leukemia; MALME-3M melanoma; MDA-MB-231 breast; RXF 393 renal; SF-268 CNS; SF-295 CNS; SF-539 CNS; UACC-257 melanoma; M14 melanoma.
Holding throughout (assay): NCI-60 one-dose screen, 48 h (100 = growth as untreated, 0 = no growth, -100 = all killed)
Common to all, as to details: 10 µM unless noted

The panel holds about 83,000 compounds, 20% with a hit somewhere; the sample as a whole holds those more often.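 Assay: single dose, 48 h. Readout: percent growth (0 = no net growth; negative = cell death). Active: <10.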 Values without a mark were called inactive. The source made the active and inactive calls.

For the compound `COc1ccc2cc(C(=O)N3CCC([C@@H](C)C(=O)NCc4ccc5c(c4)OCO5)CC3)[nH]c2c1`, the growth with NCI-H23 lung was 26.3% [50 µM]; with NCI-H226 lung, -5.97% [50 µM] (active); with NCI-H322M lung it was 86.7% [50 µM]; in the assay with HOP-62 NSCLC, -1.78% [50 µM] (active); with NCI-H460 lung, 41.9% [50 µM]; in the assay with HOP-92 NSCLC, -17.6% [50 µM] (active). Also, the growth was -6.66% [50 µM] (active) with NCI-H522 lung; 53.7% [50 µM] in the assay on A549/ATCC NSCLC; -10.5% [50 µM] (active) in the assay on 786-0 renal; 88.5% [50 µM] in the assay with COLO 205 colon; 60.5% [50 µM] with DU-145 prostate; 77.2% [50 µM] with K-562 leukemia. For the same compound, the growth was 44.2% [50 µM] in the assay on MALME-3M melanoma; 34.1% [50 µM] with MDA-MB-231 breast; -1.62% [50 µM] (active) in the assay on RXF 393 renal; 32.9% [50 µM] with SF-268 CNS; 48.1% [50 µM] in the assay with SF-295 CNS; 41.1% [50 µM] in the assay with SF-539 CNS. The results for the growth in the assay on UACC-257 melanoma and with M14 melanoma were 77.8% [50 µM] and 65.2% [50 µM], respectively.

For `O=C1Nc2ccc(Cl)cc2/C1=C/c1ccc[nH]1`, the growth was 66.3% in the assay with NCI-H23 lung; 97.4% in the assay on NCI-H226 lung; 69.4% with NCI-H322M lung; 95.8% with HOP-62 NSCLC; 82.3% with NCI-H460 lung; 133% with HOP-92 NSCLC. In addition, the growth with NCI-H522 lung was 71.4%; in the assay with A549/ATCC NSCLC it was 90.3%; in the assay with 786-0 renal, 108%; in the assay with COLO 205 colon it was 126%; in the assay with DU-145 prostate, 83.6%; with K-562 leukemia it was 100%. Besides, the growth is 99.1% with MALME-3M melanoma; 40.7% in the assay with MDA-MB-231 breast; 74% in the assay with RXF 393 renal; 96.4% in the assay with SF-268 CNS; 109% in the assay with SF-295 CNS; 88.6% in the assay on SF-539 CNS. Moreover, the growth was 118% in the assay on UACC-257 melanoma and 78.4% in the assay with M14 melanoma.

Turning to `C#COc1cccc(Nc2ncnc3cc(NC(=O)[C@H](C)Cl)ccc23)c1`, the growth was 18.5% [6.25 µM] in the assay on NCI-H23 lung; 41.7% [6.25 µM] in the assay on NCI-H226 lung; 30% [6.25 µM] in the assay on NCI-H322M lung; 7.33% [6.25 µM] (active) with HOP-62 NSCLC; 3.29% [6.25 µM] (active) in the assay with NCI-H460 lung; 81.5% [6.25 µM] in the assay with HOP-92 NSCLC. Moreover, the growth is -46.2% [6.25 µM] (active) in the assay on NCI-H522 lung; 2.95% [6.25 µM] (active) in the assay on A549/ATCC NSCLC; 14.2% [6.25 µM] in the assay with 786-0 renal; 12.2% [6.25 µM] in the assay with COLO 205 colon; 20.3% [6.25 µM] in the assay on DU-145 prostate; 99.7% [6.25 µM] in the assay with K-562 leukemia. Moreover, the growth with MALME-3M melanoma was 37.5% [6.25 µM]; with MDA-MB-231 breast, 19.1% [6.25 µM]; in the assay with RXF 393 renal, 15.5% [6.25 µM]; with SF-268 CNS, 27.7% [6.25 µM]; in the assay on SF-295 CNS, 1.61% [6.25 µM] (active); in the assay with SF-539 CNS it was 0.539% [6.25 µM] (active). Further, the growth with UACC-257 melanoma was 21.2% [6.25 µM]; with M14 melanoma, 11.7% [6.25 µM].

Regarding `O=C(NCCNC(c1ccccc1)C(NCCNC(=O)c1ccccc1)c1ccccc1)c1ccccc1` (stereo not given), the growth is 83.3% in the assay with NCI-H23 lung; 100% in the assay on NCI-H226 lung; 95.7% in the assay on NCI-H322M lung; 104% in the assay with HOP-62 NSCLC; 59.6% with NCI-H460 lung; 84.8% with HOP-92 NSCLC. Besides, the growth in the assay on NCI-H522 lung was 69.4%; with A549/ATCC NSCLC, 106%; in the assay with 786-0 renal, 106%; with COLO 205 colon, 106%; in the assay on DU-145 prostate it was 19.8%; in the assay with K-562 leukemia, 81.6%. The growth in the assay on MALME-3M melanoma was 101%; with MDA-MB-231 breast, 98%; with RXF 393 renal, 72.9%; in the assay on SF-268 CNS, 99.7%; in the assay on SF-295 CNS it was 81.8%; with SF-539 CNS, 103%. The growth is 96.9% with UACC-257 melanoma and 86.3% with M14 melanoma.

Consider `O=C1C(Cl)=C(Nc2ccccc2)C(=O)c2ccccc21`, for which the growth in the assay on NCI-H23 lung was -34.3% (active); in the assay on NCI-H226 lung, 95.5%; with NCI-H322M lung it was 92.5%; with HOP-62 NSCLC, 101%; in the assay on NCI-H460 lung, 81.1%; in the assay with HOP-92 NSCLC, -94.4% (active). For the same compound, the growth is -86.2% (active) with NCI-H522 lung; 90.8% with A549/ATCC NSCLC; 31.9% in the assay on 786-0 renal; 14% with COLO 205 colon; 87.3% in the assay on DU-145 prostate; -14.8% (active) in the assay with K-562 leukemia. Moreover, the growth with MALME-3M melanoma was -79.5% (active); with MDA-MB-231 breast, -67.5% (active); in the assay with RXF 393 renal, -89.3% (active); in the assay with SF-268 CNS, -45.7% (active); in the assay on SF-295 CNS, 90%; with SF-539 CNS, 44.9%. The growth was -79% (active) in the assay on UACC-257 melanoma and -69.4% (active) in the assay with M14 melanoma.

Turning to `COc1ccc(/C=N/NC(=O)Cn2c(-c3ccc(S(C)(=O)=O)cc3)nc3ccccc32)cc1`, the growth in the assay with NCI-H23 lung was 95.5%; in the assay on NCI-H226 lung it was 99.6%; with NCI-H322M lung it was 91.3%; in the assay on HOP-62 NSCLC, 107%; with NCI-H460 lung, 102%; in the assay on HOP-92 NSCLC, 94.1%. In addition, the growth in the assay on NCI-H522 lung is 92.9%; in the assay on A549/ATCC NSCLC, 113%; with 786-0 renal, 99.3%; with COLO 205 colon it was 111%; in the assay on DU-145 prostate, 111%; in the assay with K-562 leukemia, 98.9%. Besides, the growth in the assay on MALME-3M melanoma is 89%; in the assay on MDA-MB-231 breast it was 95.8%; in the assay with RXF 393 renal, 104%; with SF-268 CNS it was 102%; in the assay on SF-295 CNS, 93.1%; in the assay with SF-539 CNS, 96.4%. Moreover, the growth with UACC-257 melanoma is 112%; in the assay on M14 melanoma, 92.1%.

Take `Cc1nn(-c2ccc([N+](=O)[O-])cc2)c2ncnc(N/N=C/c3ccccc3O)c12`: the growth with NCI-H23 lung is 15.3%; in the assay with NCI-H226 lung it was 35%; in the assay on NCI-H322M lung it was 13.4%; in the assay on HOP-62 NSCLC, -2.87% (active); with NCI-H460 lung it was 0.666% (active); with HOP-92 NSCLC, 36.6%. Besides, the growth in the assay with NCI-H522 lung is 0.557% (active); in the assay on A549/ATCC NSCLC, 13%; in the assay with 786-0 renal, 3.2% (active); with COLO 205 colon, 1.21% (active); in the assay with DU-145 prostate, 20.7%; in the assay on K-562 leukemia, 11.2%. Further, the growth is 2.12% (active) with MALME-3M melanoma; 29% in the assay with MDA-MB-231 breast; 15.7% in the assay with RXF 393 renal; 9.25% (active) in the assay with SF-268 CNS; 12.6% with SF-295 CNS; 7.49% (active) in the assay with SF-539 CNS. The values for the growth in the assay with UACC-257 melanoma and in the assay on M14 melanoma were 13.2% and -17.7% (active), respectively.

`CCOC(=O)C1=C(c2ccccc2)N=C2N(c3ccccc3)N=C(C(C)=O)N2C1c1ccc(F)cc1` (stereo not given): the growth is 105% with NCI-H23 lung; 97.7% in the assay on NCI-H226 lung; 99.2% with NCI-H322M lung; 98.6% in the assay with HOP-62 NSCLC; 100% in the assay with NCI-H460 lung; 93.3% with HOP-92 NSCLC. Moreover, the growth in the assay with NCI-H522 lung is 97.3%; with A549/ATCC NSCLC, 101%; in the assay on 786-0 renal, 99.6%; with COLO 205 colon, 113%; in the assay with DU-145 prostate, 106%; with K-562 leukemia it was 96.3%. For the same compound, the growth in the assay with MALME-3M melanoma was 97.7%; in the assay on MDA-MB-231 breast, 98.8%; in the assay with RXF 393 renal, 75.5%; in the assay with SF-268 CNS, 99.2%; in the assay on SF-295 CNS, 98.6%; in the assay with SF-539 CNS, 101%. Moreover, the growth was 113% with UACC-257 melanoma and 101% with M14 melanoma.

Source of the values: PubChem BioAssay (NCI).
